Assay outcomes as filed in PubChem BioAssay.
In the library only some 8% were active in any assay of this set; here they are far more common.
SW480 rereplic: DNA re-replication induction in SW480 cells. SW480 DNA re-replication, Hoechst DNA content imaging, 48 h. Potency, µM (highest dose often 46.1 µM), hits mostly activators. 340,000 tested, 1.8% active. AID 624297; also: nearly all actives have a fitted effect of over 55% in size
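SW480 cells exposed to compounds for 48 hr at 37 C, 5% CO2, then Hoechst-stained 40 min. Nuclear DNA content imaged by fluorescence scanning (405 nm excitation, 500-530 nm emission); re-replication scored as increased high-intensity nuclei.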
MCF10A rerep: inducers of DNA re-replication in MCF 10A breast cells; MCF 10A DNA re-replication, Hoechst nuclear intensity, 48 h; Potency, µM (doses to about 46.1 µM), usual class: activators; 350,000 tested, 2.9% active; AID 624296; also: nearly all actives have a fitted effect of over 50% in size
KB-3-1 cytotox: kills parental KB-3-1 adenocarcinoma cells | Potency, µM (series often up to 46.1 µM), usual class: cytotoxic | KB-3-1 viability, CellTiter-Glo ATP luminescence, 72 h | 400,000 tested, 1.4% active | AID 1347075; also: nearly all actives have a fitted effect of over 60% in size
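Cytotoxicity in the drug-sensitive parental line KB-3-1 was scored as loss of CellTiter-Glo luminescence following 72 h incubation with compound. Values come from curve fitting of normalized concentration-response data.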
HT1080 IDH1KD tx: HT-1080 IDH1 knockdown cell toxicity (counter line) | HT-1080 IDH1 knockdown viability, ATP luminescence, 48 h | AID 686971 | Potency, µM (top dose mostly 46.1 µM), actives largely listed as cytotoxic | 360,000 tested, 2% active
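HT-1080-IDH1KD cells (IDH1 knocked down), 750/well in RPMI with 5% FBS, treated with compound 48 h at 37 degrees C. Viability by CellTiter-Glo luminescence, normalised to DMSO and no-cell wells; concentration-response curves classed.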
HT1080-NT tox: kills 2HG-producing HT-1080-NT fibrosarcoma cells; HT-1080-NT fibrosarcoma viability, CellTiter-Glo ATP luminescence, 48 h; Potency, µM (doses to about 46.1 µM), actives largely listed as cytotoxic; 360,000 tested, 1.6% active; AID 686970;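 also: NT is the 2HG producing partner of a matched IDH1 knockdown line; nearly all actives have a fitted effect of over 55% in size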
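Viability of the 2HG-overproducing fibrosarcoma line after 48 hours of compound exposure at 37 degrees C was determined by luminescence with CellTiter-Glo, and concentration-effect curves were then fitted and categorized.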
KB-V1 MDR tox: KB-V1 MDR subline cytotoxicity | 400,000 tested, 3.4% active | AID 1347076 | Potency, µM (titrated, usually from 46.1 µM), usual class: cytotoxic | KB-V1 MDR cells viability, CellTiter-Glo, 72 h; also: nearly all actives have a fitted effect of over 60% in size
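Following 72 h at 37 degrees C with compound, KB-V1 cell viability was read by CellTiter-Glo luminescence, medium being phenol-red-free DMEM plus 10% FBS; concentration-response parameters came from normalized, curve-fitted qHTS data.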
Hits are given with their value; – = inactive; ? = inconclusive; · = no result given; [ ] = dose if it differs, or a comment. Calls follow the shape of the dose curve; as a rule, active = well fitted curve in the direction sought with a large enough effect; inconclusive = small, poorly fitted or top-dose-only effect, or another doubt; inactive = no such curve, though single readings can be large; an effect the other way counts as inactive or inconclusive.

SMILES	SW480 rereplic	MCF10A rerep	KB-3-1 cytotox	HT1080 IDH1KD tx	HT1080-NT tox	KB-V1 MDR tox
Cc1ccc(O)c(-c2cc(C(=O)Nc3ccc(S(=O)(=O)N4CC(C)OC(C)C4)cc3)[nH]n2)c1 (stereo not drawn)	–	–	?	–	?	?
CCc1cc2cc3c(cc2nc1SCC(=O)Nc1nnc(C)s1)OCCO3	16µM	3.3µM	–	–	–	?
Cc1nc2c(-c3ccccc3)c(C)nn2c(C)c1CCC(=O)N1CCN(c2ccc(F)cc2)CC1	·	·	–	·	·	–
CC1CCCN(S(=O)(=O)c2cc(C(=O)NCc3ccccc3Cl)n(C)c2)C1 (stereo not drawn)	·	·	–	·	·	–
Cc1c(Cl)cccc1NC(=O)CCS(=O)(=O)c1ccc2c(c1)CC(=O)N2C	·	·	–	·	·	–
Cc1ccccc1Cc1c(C)nc2c(C(=O)NCc3ccc4c(c3)OCO4)cnn2c1C	–	–	–	–	–	18.4µM
Cc1cc(Cl)ccc1NC(=S)N1CCN(Cc2ccccc2)CC1	–	–	–	–	–	23µM
Cc1ccc2nc(Cl)c(/C=N/Nc3ccc(C(=O)O)cc3)cc2c1	?	16.4µM	–	–	–	–
COc1ccc(CNCC(=O)Nc2ccccc2-n2cccc2)cc1	21µM	?	?	?	?	?
CC(C)(C)c1cccc(S(=O)(=O)N2CCN(c3nc(-c4cccs4)nc4ccccc34)CC2)c1	·	·	·	–	–	·
Nc1nc(=S)c2ncn([C@@H]3O[C@H](CO)[C@@H](O)[C@H]3O)c2[nH]1	–	?	?	0.92µM	1.5µM	0.92µM
CCOC(=O)c1c(S(=O)(=O)N2CCC(C(=O)Nc3ccccc3OC)CC2)c(C)n(CC)c1C	·	·	–	·	·	?
CN(C)c1nc(NCc2ccccc2)nc(SCC(=O)Nc2ccc(Cl)c(Cl)c2)n1	?	?	–	?	?	7.31µM
C/C(=N\NC1=NCCN1)c1ccc(Cl)cc1	?	?	–	–	–	–
Cc1ccc(NC(=O)CSc2nc3ccc(NC(=O)c4cccs4)cc3s2)c(C)c1	·	·	?	·	·	–
COc1ccc(C2=Nn3c(nnc3-c3ccccn3)SC2)cc1	?	–	?	–	–	15µM
CN1C(=O)CSc2ccc(NC(=O)N3CCN(c4ccccn4)CC3)cc21	–	–	–	–	–	18µM
COc1ccc(OCCSc2nnc3sc4ccccc4n23)cc1	?	6.51µM	–	–	–	?
CC1CCN(CCCC(=O)c2ccc(F)cc2)CC1	–	–	·	·	·	·
O=c1c2sc3ccccc3c2n(Cc2ccccc2F)c(=O)n1CCc1ccccc1	·	·	–	·	·	–
O=C(CSc1nc2ccccc2c(=O)n1Cc1ccco1)NCc1ccco1	–	?	–	–[9.24 µM]	–	–
CCOc1cc(NS(=O)(=O)c2ccc(Cl)cc2)c(OCC)cc1NC(=O)CC(C)C	–	–	–	?	?	11.2µM
O=C(CCl)N1CCN(S(=O)(=O)c2ccc3ccccc3c2)CC1	?	15µM	?	?	?	?
CNC(=O)c1c(NC(=O)c2ccc(S(=O)(=O)N3CCCCC3C)cc2)sc2c1CCN(C)C2 (stereo not drawn)	?	20.6µM	–	?	?	–
OC(c1cccc(CN2CCCCC2)c1)c1ncc(-c2cccc(C(F)(F)F)c2)[nH]1 (stereo not drawn)	·	·	–	?	21µM	–
SMILES	SW480 rereplic	MCF10A rerep	KB-3-1 cytotox	HT1080 IDH1KD tx	HT1080-NT tox	KB-V1 MDR tox
COc1ccc2c(c1)C(=O)[C@H](O)[C@@H](c1ccc(OC)c(Br)c1)O2	4.1µM	?	–	?	–	–
OC[C@@H]1CCC[C@@H](n2cnc3c(=S)nc[nH]c32)O1	·	·	?	·	·	–
CC(NC(=O)/C(C#N)=C/c1ccco1)c1ccccc1 (stereo not drawn)	–	–	–	–	–	–
COc1ccc(-c2nnc3sc(-c4ccco4)nn23)cc1OC	–	–	?	–	–	2.1µM
CC12CCC(C(=O)Nc3ccccc3Cl)(C(Br)C1=O)C2(C)C (stereo not drawn)	–	?	–	–	–	13µM
COc1cc(C(=O)OCC(=O)NCc2ccc(F)cc2)ccc1OCC(C)C	–	–	23.1µM	–	–	–
O=C(c1cnc(N2CCOCC2)c2ccccc12)N1CCN(c2ccccc2F)CC1	·	·	–	·	·	–
O=C1NC(Cc2ccc(O)cc2)c2nc3ccc(F)cc3c(=O)n2-c2cc3ccccc3cc21 (stereo not drawn)	·	·	13µM	16µM	12µM	?
CCc1nnc(N/N=C/c2cccs2)n1N	23µM	?	–	–	–	–
O=C(NCc1ccccc1)c1ccc(Cn2cc(C(F)(F)F)ccc2=O)cc1	–	–	–	–	–	13µM
Cc1cccc(CNC(=O)CN2C(=O)CCn3nc(-c4cn(C)c5ccccc45)cc32)c1	·	·	–	·	·	–
CCOCCCNC(=O)C(c1ccccc1)N(Cc1cccs1)C(=O)c1ccc(NC(C)=O)cc1 (stereo not drawn)	·	·	–	·	·	–
Cc1cc(O)c2c(C)c(CC(=O)NCc3ccccc3Cl)c(=O)oc2c1	·	·	–	·	·	–
Cc1cccc(NC(=O)N2CCC(C(=O)c3ccc(F)cc3)CC2)c1	2.3µM	–	–	?	–	–
COc1nc(-c2ccccc2)cc(-c2ccc3c(c2)OCO3)c1C#N	?	?	1.8µM	–	?	–
CCC(C)NC(=O)Cn1ncc2c(C)n(Cc3ccc(F)cc3)c(C)c2c1=O (stereo not drawn)	·	·	–	·	·	–
COC(=O)c1cc2occc2n1Cc1ccc(F)cc1Cl	·	·	–	·	·	–
CCOC(=O)c1sc2ccccc2c1S(=O)(=O)NCc1ccc(F)cc1	·	·	–	·	·	–
COc1ccc(NC(=O)C(=O)NCC2CCCN2S(=O)(=O)c2cccs2)cc1 (stereo not drawn)	2.6µM	6.5µM	?	?	?	?
COc1ccc(-c2[nH]ncc2N=Nc2cc(C)cc(C)c2)cc1	?	?	?	21µM	18µM	?
CCn1cc(C(=O)NCCCOC)c(=O)c2cc(S(=O)(=O)N3CCc4ccccc4C3)ccc21	·	·	–	·	·	–
CCc1nn(CC(=O)NCCC(C)C)c(=O)c2cc3occc3n12	·	·	–	·	·	–
c1ccc2c(CCc3c[nH]c4ccccc34)ccnc2c1	·	·	?	·	·	–
CC(=C\c1ccco1)/C=C(\C#N)C(=O)NCCc1c[nH]c2ccccc12	–	?	–	–	–	23µM
COc1cc(-c2coc3c(C(=O)NCc4cccc(Cl)c4)cccc23)ccc1O	·	·	–	23.1µM	?	?
COc1ccc(N(CC(=O)NCCc2cccc(C)c2)S(=O)(=O)c2c(C)nn(C)c2C)cc1	·	·	–	·	·	–
C/C(=N\N1C(=O)c2ccccc2NC1c1ccccc1)c1ccccc1O (stereo not drawn)	?	–	–	–	–	–
Cc1cccc(N2CCN(C(=O)C3CCCN(S(=O)(=O)c4cccc5nsnc45)C3)CC2)c1C (stereo not drawn)	·	·	–	·	·	–
CCc1cccc(C)c1NC(=O)CN1CCCN(Cc2ccccc2Cl)S1(=O)=O	·	·	?	·	·	–
Cc1ccccc1-n1cc(C(=O)c2cc(Cl)ccc2O)cc(C#N)c1=O	–	–	?	–	–	15µM
